# Test results published in PubChem BioAssay (NCI).
# Compounds without any hit were thinned out: in the full panel of roughly 83,000, 20% have a hit.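 Compound tested at a single concentration for 48 hours in 96-well plates; a percent growth value below 10 was scored as active.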 A number with no mark means an inactive call. Activity calls are given as the source filed them.
# System: LOX IMVI melanoma
# Assay: NCI-60 one-dose screen, 48 h (100 = growth as untreated, 0 = no growth, -100 = all killed)
# Conditions: 10 µM unless noted
# Method: Growth inhibition of the LOX IMVI human tumor cell line is measured as a screen for anti-cancer activity. Cells are grown in 96 well plates and exposed to the test compound for 48 hours. Compounds are tested at a single concentration, which is 10^-5 M for most compounds. The reported endpoint is percent growth (GI% or GIPRCNT), where numbers from 0 - 100% represent growth inhibition, and numbers from -100% - 0 represent cell death. For example, a value of 40 represents 60% growth inhibition. A value of 0 means no net growth occurred over the course of the experiment. A value of -40 indicates 40% of cells at the beginning of the experiment died by the end of the experiment. A value of -100 means all cells are dead at the end of the experiment.
# NCI-60 Human Tumor Cell Lines Screen was performed using the standard one-dose NCI protocol, which is described in more detail at https://dtp.cancer.gov/discovery_development/nci-60/default.htm.
# Compounds with GIPRCNT values below 10 were considered active. Activity score was based on GIPRCNT using the following formula: […]
# Score is 0 for GIPRCNT values of 100 or above, 50 for GIPRCNT values of 0, and 100 for GIPRCNT values of -100.
row,Compound,growth
1,CC(=O)c1c[nH]c2ccc(-c3ccnc(Nc4ccc(NC(=O)C5CCCC5)c(CN5CCOCC5)c4)n3)cc12,-54.2% (active)
2,COc1ccc(C2=NN(C(C)=O)C(c3cn(Cc4ccc(Cl)cc4)c4ccccc34)C2)cc1 (stereo not given),89.3%
3,O=C1NC(=S)NC(=O)C1=Cc1cn(Cc2ccccn2)c2ccccc12,27.1%
4,COc1cc2c(cc1[N+](=O)[O-])-c1ccc([N+](=O)[O-])cc1/C2=N/NC(N)=S,43.5%
5,Cc1ccc2[nH]c(=S)n(-c3ccc(S(=O)(=O)Nc4ccc(Cl)nn4)cc3)c(=O)c2c1,100%
6,COc1c(Cl)cc(Cl)c2ccc(C=C3C(=O)N(C)C(=O)N(C)C3=O)nc12,101%
7,COc1cccc(CCC(=O)c2cc3c(N)c(C(=O)Nc4ccccc4)sc3nc2C)c1,26.4%
8,Fc1ccc(C2CC(c3cccc(Nc4ccncc4)c3)=NN2c2ccccc2)cc1 (stereo not given),29.8%
9,Cc1ccc(C2C3CC4CCCCC4N3[C@@]3(C(=O)Nc4cc(Cl)ccc43)C2C(=O)c2nc3ccccc3[nH]2)cc1 (stereo not given in full),29.7%
10,CS(=O)(=O)c1ccc(-c2cc(-c3nnc(SCC(=O)Nc4ccc(C(=O)/C=C/c5ccc(Cl)cc5)cc4)n3-c3ccccc3)c3ccccc3n2)cc1,92.2%
11,CCCCCCCC(=O)Nc1nc2[nH]c(CN3CCN(Cc4cccc(I)c4)CC3)c(CN3CCN(Cc4cccc(I)c4)CC3)c2c(=O)[nH]1,-96.6% (active)
12,COc1cc(CNC(=O)CCCCC[P+](c2ccccc2)(c2ccccc2)c2ccccc2)c(OC)c2c1OCO2,61%
13,COc1ccc(C(=O)/C=C/c2c(OC)cc(OC)cc2OC)c(OC)c1,27.3%
14,Cn1c2c(Cl)c(Cl)ccc2c2cc(N)[nH]c(=O)c21,76.1%
15,CCOC(=O)c1cnc2c(cnn2CC)c1NN=C(C)C,90.7%
16,CC(C)CCSc1nc(NNC(N)=O)c(C#N)c(-c2ccccc2)n1,97.6%
17,COc1ccc(/C(=C\c2ccccc2)C(=O)O)cc1OC,95.3%
18,O=C(Nc1cccc(Cl)c1)Oc1c(Br)c(Br)c(Br)c(Br)c1Br,88.6%
19,Cc1cc(Nc2cccc(C(F)(F)F)c2)n2c(nc3ccccc32)c1C#N,59.6%
20,NC(=O)c1cccc(-n2ccc3cc(NC(=O)Nc4cc(C(F)(F)F)cc(C(F)(F)F)c4)ccc32)n1,50.9%

row,Compound,growth
1,c1ccc(Cn2nc3c(c2-c2ccccc2)-c2oncc2CC3)cc1,90.2%
2,Nc1nnc2cc(Cl)ccc2n1,87.9%
3,COc1ccc2c(Nc3ccc(NS(C)(=O)=O)cc3)c3ccccc3nc2c1,-5.18% (active)
4,Cc1nc2sc(C(=O)Nc3cccc(Br)c3)c(N)c2cc1C(=O)c1ccc(C(F)(F)F)cc1,73.3%
5,O=C(Nc1cccc(Cl)c1)c1cc(Cl)ccc1O,-32.5% (active)
6,O=C(N/N=C/c1cccnc1)c1ccccc1Nc1cccc(C(F)(F)F)c1,78.6%
7,CCOC(=O)c1ccc(Nc2ccnc(SCC(=O)c3ccc(C#N)cc3)n2)cc1,80.3%
8,COc1ccc2nc(N=Nc3c(O)ccc4ccccc34)sc2c1,12.8%
9,CC(=O)O[C@H]1CC[C@@]2(C)[C@@H](CC[C@@H]3[C@@H]2CC[C@@]2(C)[C@H]3CC[C@]2(O)C(C)=O)C1,99.2%
10,O=C1/C(=C/c2ccc(O)cc2)COc2ccc(-c3ccccc3)cc21,53.9%
11,COC(=O)C1NC(=S)N(c2ccc(Cl)cc2)C1/C=C/c1ccccc1 (stereo not given),78.5%
12,Fc1ccc(C2CC(c3cccc(Nc4ccncc4)c3)=NN2c2cc(Cl)cc(Cl)c2)cc1 (stereo not given),-83% (active)
13,CCCCCOc1ccc(/C=N/Nc2cc(C)nc3ccc(Br)cc23)cc1,-92.9% (active)
14,Fc1ccc(-n2cc(COc3ncnc4sc5c(c34)CCCC5)nn2)cc1Cl,93.7%
15,COc1cc2nc(-c3ccc(C(F)(F)F)cc3)cc(OCCN3CCC(O)CC3)c2cc1OC,-20.6% (active)
16,O=c1[nH]c2c(s1)CCCC2CN1CCCCC1 (stereo not given),95.5%
17,COc1ccc(C(=O)c2cc3c(N)c(C(=O)Nc4ccc(Cl)cc4)sc3nc2C)cc1,82.6%
18,NC(=O)CN1CCN(c2ccccc2Cl)CC1,109%
19,COc1ccc(/C=C/C(=O)c2ccc(Nc3ncnc4ccccc34)cc2)cc1OC,44.2%
20,CC(O)(CO)c1ccccc1 (stereo not given),102%
